From PubChem BioAssay AID493248 (Broad Institute, 2011)
About 1,400 (61%) of roughly 2,300 compounds were called active. Another 7% or so got no clear call; they are omitted. No rule for the calls is given here. So high a share suggests a set chosen from earlier hits. The list is a sample of the results. Measured potencies and affinities stand elsewhere.

Target: FAD-linked sulfhydryl oxidase ALR (Homo sapiens) (UniProt P55789)
Assay: inhibitors of human ALR sulfhydryl oxidase, dose response, biochemical, H2O2 detection, luminescence, cherry-pick (AID 493248)
Conditions: purified ALR, DTT oxidation, H2O2 HRP-luminol luminescence; at 10 µM (top of the series)

Sequence of FAD-linked sulfhydryl oxidase ALR (Homo sapiens) (P55789 whole entry, looked up): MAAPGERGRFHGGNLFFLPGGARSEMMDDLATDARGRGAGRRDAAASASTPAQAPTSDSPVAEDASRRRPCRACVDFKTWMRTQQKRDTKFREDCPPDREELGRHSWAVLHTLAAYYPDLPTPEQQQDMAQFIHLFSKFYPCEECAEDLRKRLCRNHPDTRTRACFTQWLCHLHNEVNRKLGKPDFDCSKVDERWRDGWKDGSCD

| SMILES | activity change, negative = inhibition [%] |
| --- | --- |
| S=c1[nH]nc(-c2ccco2)n1/N=C/C=C/c1ccccc1 | -45.1 |
| CC1CCCCC1n1c(-c2cccnc2)n[nH]c1=S (stereo unspecified) | -2.8 |
| C=CCn1c(-c2sccc2C)n[nH]c1=S | 0.591 |
| COc1ccc(-c2n[nH]c(=S)n2Cc2ccco2)cc1 | -32.4 |
| N#Cc1ccccc1S(=O)(=O)N1CCN(C(=O)Cc2coc3cc(O)ccc23)CC1 | -102 |
| CCN(C=NC1=NN(c2cccc(C(F)(F)F)c2)CC1)CC | 4.04 |
| CCc1ccc(OC)c(-c2csc(N)n2)c1 | 3.63 |
| COC(=O)c1[nH]c2cc(OC)ccc2c1N=CN(C)C | -64.5 |
| O=c1oc(-c2ccc(F)cc2)nc2ccsc12 | -52.7 |
| O=C(Nc1ccccc1N1CCCCC1)c1cnccn1 | -36.5 |
| Cc1ccc(C(=O)C2CCN(CC(=O)Nc3ccc(N(C)C)cc3)CC2)cc1 | -106 |
| C=CCn1c(-c2cc(OC)cc(OC)c2)n[nH]c1=S | -54.8 |
| C=CCn1c(-c2ccc(N)cc2)nc2ccccc21 | -33.2 |
| Cc1nnc(N2CCN(Cc3ccccc3)CC2)[nH]c1=O | 42.6 |
| CCN(C(=O)CN1CCN(c2cccc(Cl)c2)CC1)c1c(N)n(Cc2ccccc2)c(=O)[nH]c1=O | -43.8 |
| CCn1c(=O)c2c3c(sc2n2c(=S)[nH]nc12)CCC3 | -18.2 |
| COc1cc(/C=N\NC(=O)c2ccc(-c3ccccc3)cc2)cc(OC)c1O | -59.8 |
| COc1cccc(/C=N/NC(=O)CNC(=O)c2ccncc2)c1O | -31.5 |
| COc1cc2c(ccc3cc(OC)c(OC)c(O)c32)cc1O | -112 |
| Cc1nc2ccc(-c3ccccc3)cc2o1 | -7.02 |
| c1c2c(cc3sc(N4CCCCC4)nc13)OCO2 | -5.07 |
| C[C@H](NC(=O)c1cc2c(cn1)[nH]c1ccccc12)C(=O)O | -94.7 |
| O=C(O)c1[nH]c2ccccc2c1NS(=O)(=O)Cc1ccccc1 | -42.2 |

| SMILES | activity change, negative = inhibition [%] |
| --- | --- |
| CCCn1cnc2cc(NCc3cccc(OC)c3)ccc21 | 395 |
| Cn1cnc2cc(NCc3ccccc3O)ccc21 | 297 |
| Oc1ccc(-c2n[nH]c(=S)n2Cc2ccco2)cc1 | -29.1 |
| COc1ccc(C(=O)N/N=C(\Cc2ncc[nH]2)c2ccccc2)cc1 | -40 |
| Cc1[nH]nc(-c2ccc(O)cc2O)c1Oc1ccccc1 | -84.3 |
| COc1ccc(S(=O)(=O)n2nc(OC(=O)c3ccco3)cc2N)cc1 | -55.8 |
| O=C1NN(c2ccccc2)C(=O)/C1=C\c1ccccc1 | -5.6 |
| N/C(=N\N=C\c1ccc(O)cc1)c1nonc1N | -84.5 |
| Nc1cc(C(F)(F)F)ccc1C(=O)O | 8.42 |
| COc1ccccc1N1CC(C(=O)Nc2nnc(SCc3cccnc3)s2)CC1=O (stereo unspecified) | -17.9 |
| Cc1ccc(C)c(-c2nc3cc(N)ccc3o2)c1 | -81.2 |
| COC(=O)c1ccc(-c2nc3cc(N)ccc3o2)cc1 | 72.5 |
| Cc1ccc(-c2nc3cc(N)ccc3o2)c(C)c1 | 19.5 |
| Nc1ccc2nc(-c3cccs3)[nH]c2c1 | -80 |
| COc1ccc(-c2cc(C(F)F)n3ncc(C(=O)n4ccnc4C)c3n2)cc1 | -48 |
| CCCN1CCC(=O)N([C@H](CSc2ccc(OC)cc2)CC(C)C)CC1 | 20.7 |
| O=C(O)CCn1c2c(c3ccccc31)CCCC2 | 5.37 |
| Cc1ccc(NCCC(=O)c2cccs2)cc1C | -51.1 |
| Cc1ccc(Nc2nnns2)cc1C | -6.48 |
| CN(C)c1ccc(CN(C(=O)c2cc3ccccc3oc2=O)C2CCS(=O)(=O)C2)cc1 (stereo unspecified) | -17.6 |
| COc1ccc(NC2CCCN(C(=O)c3ccc(C)nc3)C2)cc1 (stereo unspecified) | 289 |
| S=c1[nH]nc(-c2ccncc2)n1Cc1ccco1 | -47.7 |
| Cc1cccc(C(=O)N2CCCC(N3CCN(c4ccc(F)cc4)CC3)C2)n1 (stereo unspecified) | -66.1 |
